Compounds without any hit were thinned out: in the full panel of roughly 79,000, 15% have a hit. No stated cut-off is given here; in the data, active means growth inhibition above about 70%; inactive means the rest.
Columns and labels:
[1] = NCI Yeast Anticancer Drug Screen. Data for the rad50 strain (AID 155);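 further: 0% = growth of vehicle-only cultures of the same strain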; conditions: S. cerevisiae rad50 strain growth inhibition; at 50.0 µM; stronger effect = higher value
Method in brief: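 Compounds were tested on a yeast strain with an engineered DNA damage repair alteration; the reported value is growth inhibition normalised to vehicle treatment.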

[2] = NCI Yeast Anticancer Drug Screen. Data for the mec2-1 strain (AID 157); conditions: S. cerevisiae mec2-1 strain, at 50.0 µM, stronger effect = higher value
Method in brief: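 Each compound was tested on mec2-1 yeast, a strain altered in DNA damage repair or cell cycle control. Growth inhibition is reported relative to vehicle.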

[3] = NCI Yeast Anticancer Drug Screen. Data for the sgs1 mgt1 strain (AID 161);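 further: 0% = growth of cultures given vehicle only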; conditions: S. cerevisiae sgs1 mgt1 strain, at 50.0 µM, stronger effect = higher value
Method in brief: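 Mutant yeast exposed to compound; growth scored against vehicle-only wells.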

[4] = NCI Yeast Anticancer Drug Screen. Data for the cln2 rad14 strain (AID 165);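 further: 0% = growth equal to vehicle treated cultures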; conditions: S. cerevisiae cln2 rad14 strain, at 50.0 µM, stronger effect = higher value
Method in brief: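 Test compounds were added to cln2 rad14 yeast cultures; inhibition of growth was then determined by comparison with vehicle treatment.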

[5] = NCI Yeast Anticancer Drug Screen. Data for the bub3 strain (AID 167); conditions: S. cerevisiae bub3 mutant strain, at 50.0 µM, stronger effect = higher value
Method in brief: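 Growth of a checkpoint-deficient yeast mutant is measured after compound exposure. Values represent inhibition relative to vehicle.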

[6] = NCI Yeast Anticancer Drug Screen. Data for the mlh1 rad18 strain (AID 175); conditions: S. cerevisiae mlh1 rad18 strain growth inhibition; at 50.0 µM; stronger effect = higher value
Method in brief: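 Inhibition values reflect reduced growth of mutant yeast versus vehicle-treated controls following compound exposure; the mutations affect DNA damage repair.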

Measured: growth inhibition

N#CCCN(CCC#N)C(Cc1cn(CCC#N)cn1)C(=O)O (stereo unspecified)
inactive: [1] -8.5% | [2] 6.35% | [3] 4.95% | [4] -13.2% | [5] 5.35% | [6] 10.8%

O=C(O)c1cccc(C#Cc2ccccc2)c1
inactive: [1] 16.7% | [2] 5.25% | [3] 12.5% | [4] -15.4% | [5] 4.55% | [6] 25.1%

CC(C)CC1OCC(C)(C)C(C(C)C)O1 (stereo unspecified)
inactive: [1] -8% | [2] -6.1% | [3] -17.4% | [4] 2% | [5] -0.4% | [6] 0.4%

CNS(=O)(=O)c1ccc(Br)cc1
inactive: [1] -15.9% | [2] -24.6% | [3] -9.85% | [4] -14.2% | [5] 3.35% | [6] -12.4%

C=CCOC(=O)c1ccccc1O
inactive: [1] 12.9% | [2] -12.1% | [3] -13.3% | [4] -0.9% | [5] -21.2% | [6] 12.8%

CNC(=S)NC(=S)N(C)C
inactive: [1] -1.15% | [2] -29.9% | [3] 35.2% | [4] -25.8% | [5] -35.2% | [6] 35.9%

CC(c1ccccc1)N1COc2cc3c(cc2C1)CN(C(C)c1ccccc1)CO3 (stereo unspecified)
inactive: [1] -11.8% | [2] 0.4% | [3] -6.8% | [4] -28.3% | [5] -1.3% | [6] 6.7%

O=C1C(=Cc2cccnc2)C(=O)c2ccccc21
inactive: [1] 26% | [2] 15.3% | [3] 42.4% | [4] 18.9% | [5] 6.7% | [6] 9%

COc1ccc(NC(=O)C(=O)C(C(=O)c2ccccc2)C2OC(=O)c3ccccc32)c([N+](=O)[O-])c1 (stereo unspecified)
inactive: [1] 8.85% | [2] 5.6% | [3] -23.2% | [4] 26.1% | [5] 28.4% | [6] 8.1%

COc1cc(Cc2c(OC)c(OC)cc(C)c2C(=O)O)cc(OC)c1
inactive: [1] 18.6% | [2] -12.8% | [3] -1.75% | [4] 6.95% | [5] -13.9% | [6] -14.4%

COc1ccccc1C(O)(c1ccccc1)C(O)(c1ccccc1)c1ccccc1OC (stereo unspecified)
inactive: [1] -20.1% | [2] 2.65% | [3] -20.2% | [4] 15.6% | [5] -5.65% | [6] -4.2%

O=C(O)c1c[nH]c2c(Cl)cccc2c1=O
inactive: [1] 18.9% | [2] -16.4% | [3] 4.3% | [4] 10.8% | [5] 18.4% | [6] 14.4%

CCC(O)CN(C)C (stereo unspecified)
inactive: [1] 8% | [2] -4.6% | [3] 6.65% | [4] -13.4% | [5] 0.85% | [6] 3.45%

COc1cc2c(cc1OC)C(=O)Cc1ccc3c(c1CN(C)CC2)OCO3
inactive: [1] -19.9% | [2] -42.7% | [3] -21.7% | [4] 2.7% | [5] -40.5% | [6] -17.9%

CCN(CC)CC(=O)N1CCc2c([nH]c3ccccc23)C1c1cccnc1 (stereo unspecified)
inactive: [1] -40.1% | [2] -21.4% | [3] -11.6% | [4] -5.95% | [5] -35.5% | [6] -34.5%

ClC1CC2CC1C1COCC21 (stereo unspecified)
inactive: [1] 8.9% | [2] -5.35% | [3] -3.85% | [4] -16.2% | [5] -12.6% | [6] -8.9%

CCOC(=O)C1CC(CCl)OC1=O (stereo unspecified)
inactive: [1] -3.65% | [2] 7.1% | [3] 2.1% | [4] -22.9% | [5] 0.6% | [6] 3.95%

ClCCCCCc1c2nc(c(CCCCCCl)c3ccc([nH]3)c(CCCCCCl)c3ccc([nH]3)c(CCCCCCl)c3nc1C=C3)C=C2
inactive: [1] -14.2% | [2] -19.1% | [3] -20.6% | [4] 3.75% | [5] 4.9% | [6] -47.4%

[N-]=[N+]=Nc1c(Cc2ccccc2)c(Cl)nc2ccccc12
inactive: [1] 40.5% | [2] 57.9% | [3] 62.5% | [4] 53.7% | [5] 65% | [6] 40.8%

CC(C)(C)C(=O)OCCN(CCOC(=O)C(C)(C)C)C(=O)COC(=O)C(C)(C)C
inactive: [1] 31.4% | [2] -0.95% | [3] 21.1% | [4] 20.7% | [5] -3.25% | [6] 20.4%

O=Cc1cc2c(cc1Cl)OCO2
inactive: [1] -3.3% | [2] -8.05% | [3] -13.8% | [4] 14.8% | [5] -8.4% | [6] -2%

From PubChem BioAssay (NCI)
